PMC5540273 (PLoS ONE, 2017)

Key:
Conditions in all cases: concentration: 1 μM, replicates: in singlicate; n = 1
NEK6 = tested on: NEK6
NEK7 = tested on: NEK7
NEK9 = tested on: NEK9
NIK = tested on: T1, NIK
T1 construct: gene MAP3K14

NIM1 = tested on: T2, NIM1
T2 construct: gene MGC42105

NLK = tested on: NLK
OSR1 = tested on: T3, OSR1
T3 construct: gene OXSR1

PAK1 = tested on: PAK1
PAK2 = tested on: PAK2
PAK3 = tested on: PAK3
PAK4 = tested on: PAK4
PAK6 = tested on: PAK6
PAK7 = tested on: PAK7
PCTK1 = tested on: T4, PCTK1
T4 construct: gene CDK16

PCTK2 = tested on: T5, PCTK2
T5 construct: gene CDK17

PCTK3 = tested on: T6, PCTK3
T6 construct: gene CDK18

PDGFRA = tested on: PDGFRA
PDGFRB = tested on: PDGFRB
PDPK1 = tested on: PDPK1
PFTAIRE2 = tested on: PFTAIRE2
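Note: KINOMEscan kinase panel screen.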

SMILES	%Inh (NEK6) [%]	%Inh (NEK7) [%]	%Inh (NEK9) [%]	%Inh (NIK) [%]	%Inh (NIM1) [%]	%Inh (NLK) [%]	%Inh (OSR1) [%]	%Inh (PAK1) [%]	%Inh (PAK2) [%]	%Inh (PAK3) [%]	%Inh (PAK4) [%]	%Inh (PAK6) [%]	%Inh (PAK7) [%]	%Inh (PCTK1) [%]	%Inh (PCTK2) [%]	%Inh (PCTK3) [%]	%Inh (PDGFRA) [%]	%Inh (PDGFRB) [%]	%Inh (PDPK1) [%]	%Inh (PFTAIRE2) [%]
CN1c2ccc(CNc3ccc(F)cc3)cc2-c2c(cnn2C)S1(=O)=O	0	0	0	0	0	0	0	0	14	0	0	0	0	0	0	0	0	0	12	0
CN1c2ccc(NCc3ccc(F)cc3)cc2-c2c(cnn2C)S1(=O)=O	0	0	0	7	4	0	0	0	1	0	0	0	0	0	0	0	0	0	0	0
Fc1ccc(-c2ncn(CCCN3CCOCC3)c2-c2ccccn2)cc1 [SB-211742]	15	0	0	0	0	0	0	0	0	0	0	8	0	0	2	0	0	0	0	20
O=C(c1ccc(-c2cc(-c3c[nH]nc3-c3ccccn3)ccn2)cc1)N1CCOCC1 [GW812171]	2	0	0	32	0	0	0	7	0	0	6	0	0	0	0	0	0	0	0	0
CN(C(=O)c1ccc(-c2cc(-c3c[nH]nc3-c3ccccn3)ccn2)cc1)C1CCOCC1 [GW810083]	6	6	18	29	20	0	0	0	0	0	28	0	16	0	0	0	4	0	0	29
O=c1cc(N2CCOCC2)nc2n(Cc3cccc4ccccc34)ccn12 [GSK2333389]	0	13	14	0	8	0	5	13	3	10	0	0	0	2	0	7	0	6	10	29
Cc1cccc(-c2nc(Nc3ccc4ncsc4c3)c3ccccc3n2)n1 [GW867588]	8	0	0	0	17	14	0	0	45	19	8	0	8	0	0	0	33	0	0	0
Cc1ccc(NC(=O)c2ccnc(N3CCN(C)CC3)c2)cc1-c1ccc(C(=O)NCC2CC2)cc1 [GW775604]	0	0	0	4	0	0	0	9	37	0	0	0	0	0	0	0	0	93.4	0	1
[2H]C([2H])(c1cccc(C(F)(F)F)c1C)n1ccn2c(=O)nc(N3CCOCC3)cc12 [GSK2336394]	0	0	53	0	13	0	9	0	12	13	0	0	0	4	0	11	0	15	0	0
CC(=O)Nc1ccc(COc2ccc(Nc3ccnc4cc(-c5ccccn5)ccc34)cc2)cc1.Cl [GW440148]	0	0	20	0	23	0	0	15	0	22	0	13	15	1	17	18	99.1	100	0	26
COc1ccc(COc2cc(-n3cnc4ccccc43)sc2C(N)=O)cc1 [GSK1024304]	0	0	5	10	28	0	14	1	4	1	0	0	5	0	0	11	0	31	3	17
Fc1ccc(-c2nn3c(OCC(F)(F)F)cccc3c2-c2ccncc2)cc1 [GW514784]	0	0	4	56	0	65	20	0	0	0	0	0	16	0	15	0	0	21	0	7
Cc1nnc(-c2ccc3occ(-c4ccc(C(C)O)cc4)c3c2)o1 (centres unmarked)	4	0	0	0	0	2	25	14	16	23	10	11	1	18	11	1	0	8	0	0
CCc1nc(-c2cccc(C)c2)c(-c2ccnc(NCc3ccccc3)c2)s1	0	0	0	0	0	21	0	30	27	22	22	11	0	0	13	0	30	39	3	7
CCCCCc1nc2c(N)ncnc2n1CCCCC [SKF-97255]	2	0	0	0	27	0	0	12	67	4	6	0	0	0	0	0	0	73	0	0
COc1cc2c(cc1OC[C@@H](O)CO)ncc1c3ccc(C#N)cc3[nH]c21	0	0	0	60	30	0	0	0	0	0	0	0	11	0	0	0	99.2	91.4	8	6
